Assay outcomes as filed in PubChem BioAssay.
GLP1R cytotox: cytotoxic in the GLP-1 receptor inverse agonist counter-screen | HEK293 cAMP-luciferase reporter cells, luminescence, 24 h | Potency, µM (highest dose often 38.3 µM), inactives show at the top dose activity change, negative = inhibition, most hits filed as inhibitors | hit rate 0.13% among 410,000;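 also: loss of luciferase light is scored as toxicity; % is scaled to controls: 0 for no effect and ±100 for the full control effect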
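Luminescence readout: signal drop marks cytotoxicity. Plated cells grew 12 h at 37 °C, 5% CO2, received 23 nL compound for 24 h, then got luciferase reagent, read after 12 min at RT.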
GLP1R inv ag: GLP-1 receptor (human) inverse agonism; P43220; HEK293 GLP-1R CRE-luciferase, luminescence, 24 h; GLP-1R form is constitutively active; Potency, µM (top dose mostly 38.3 µM), without a hit: top-dose activity change, negative = inhibition, hits mostly inhibitors; hit rate 1.6% among 410,000; also: % is scaled to controls: 0 for no effect and ±100 for the full control effect; nearly all actives have a fitted effect of over 55% in size
Target sequence (P43220 whole entry, looked up): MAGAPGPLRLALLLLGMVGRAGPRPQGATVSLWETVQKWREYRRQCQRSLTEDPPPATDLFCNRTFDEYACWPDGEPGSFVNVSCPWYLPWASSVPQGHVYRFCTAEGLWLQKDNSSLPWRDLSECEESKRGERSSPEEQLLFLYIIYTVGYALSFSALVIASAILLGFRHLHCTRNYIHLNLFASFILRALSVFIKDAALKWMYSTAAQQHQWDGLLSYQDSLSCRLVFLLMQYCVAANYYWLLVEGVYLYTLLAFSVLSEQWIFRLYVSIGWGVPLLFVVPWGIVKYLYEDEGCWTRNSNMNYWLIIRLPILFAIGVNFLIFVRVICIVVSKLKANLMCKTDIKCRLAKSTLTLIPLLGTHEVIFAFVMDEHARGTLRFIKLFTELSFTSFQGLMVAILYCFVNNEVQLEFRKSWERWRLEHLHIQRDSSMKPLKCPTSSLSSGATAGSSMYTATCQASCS
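Inverse agonism was detected as reduced cAMP-driven luciferase luminescence after 24 h compound treatment. The cells were HEK293 clones expressing constitutively active human GLP-1R with the reporter. Reporter-only and GPR119 cell lines served as counterscreen controls.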
GLP1R ag: activates the human GLP-1 receptor. P43220. HEK293 GLP-1R CRE-luciferase, luminescence, 4-6 h; cells express a hypersensitive GLP-1R form. Potency, µM (titrated, usually from 45.6 µM), for the others: top-dose activation, actives largely listed as activators. hit rate 0.007% among 380,000. AID 624172; also: % of control where 0% means no effect
* marks the source's active call; other numbers are inactive results; ? = inconclusive; / = not tested or not shown. Sampled rows, rich in hits. Any-hit rate of the full collection: about 1.7%. Calls follow the shape of the dose curve; as a rule, active = well fitted curve in the direction sought with a large enough effect; inconclusive = small, poorly fitted or top-dose-only effect, or another doubt; inactive = no such curve, though single readings can be large; an effect the other way counts as inactive or inconclusive. Potency is read from the fitted curve at half-maximal effect.

SMILES	GLP1R cytotox	GLP1R inv ag	GLP1R ag
CC1=CC(C)(C)n2c(O)c(N=NC(N)=S)c3cccc1c32	?	4.47µM*	0.9%
CCN1CCN(c2cc(C)c3cc(NC(=S)NCCN(C)C)ccc3n2)CC1	?	3.55µM*	-3.4%
O=[N+]([O-])c1ccc(N2N=C(c3ccco3)CC2c2ccccc2)cc1 (stereo not given)	104.4%	0.0%	-12.0%
CC1=CC(C)(C)n2c(O)c(N=NC(N)=S)c3c(C)c(C)cc1c32	5.4%	-22.5%	3.4%
O=C1CCSC2(C(=O)N(Cc3ccccc3)c3ccccc32)N1c1ccccc1 (stereo not given)	7.1%	11.2µM*	/
CC1CCN(C(=O)Cn2cc(SCC(=O)NCc3ccccc3Cl)c3ccccc32)CC1	-23.9%	10µM*	/
COc1ccccc1S(=O)(=O)N(C)C[C@@H]1OCc2cn(nn2)CCCC(=O)N([C@@H](C)CO)C[C@H]1C	1.6%	6.2%	-3.0%
CCC(=O)N1CCN(c2ccccc2NC(=O)COc2ccc(C(C)C)cc2)CC1	-9.0%	10µM*	15.1%
CCN1CCN(c2ccc(NC(=O)c3ccc4c(c3)OCCO4)cc2C)CC1	-4.7%	6.31µM*	6.6%
CCc1cccc(CC)c1NC(=S)NCCc1ccc(O)c(O)c1	-13.1%	?	-2.7%
COc1ccc(C2=NOC(Cn3nc(C(=O)NCC4CC4)cc3-c3ccccc3)C2)cc1 (stereo not given)	2.8%	-11.3%	0.9%
Cc1cc(N2CCC(C)CC2)nc(-n2nc(C)cc2C)n1	0.794µM*	?	11.2%
CCC(C)n1c(=O)c2sccc2n2c(CCCC(=O)Nc3ccc(F)cc3)nnc12 (stereo not given)	-3.9%	1.2%	/
O=C(Nc1ccc(F)c(Cl)c1)C1Cc2ccccc2CN1S(=O)(=O)c1ccc(F)cc1 (stereo not given)	-5.2%	10µM*	/
COc1cccc(NC(=O)c2c(C)oc3nc(C)nc(N4CCCC4)c23)c1	-2.7%	3.4%	/
Cc1ccc(S(=O)(=O)N(Cc2ccc(F)cc2)Cc2ccco2)cc1	22.9%	?	8.9%
COc1ccc(NC(=O)CN(C)C(=O)c2sc3ccccc3c2Cl)cc1	-22.4%	?	0.1%
COc1cc([N+](=O)[O-])ccc1NC(=O)N1CCC2(CC1)Nc1cc(F)ccc1-n1cccc12	-21.2%	11.2µM*	/
O=C(Nc1ccccc1Sc1ccccc1)c1ccc(F)cc1	26.7%	5.01µM*	20.5%
C=C(C)COc1ccc(-c2nc(N)nc(C(F)(F)F)c2-c2ccc(OC)cc2)c(O)c1	-3.3%	?	7.3%
COC(=O)c1cnn(-c2ccc(F)cc2F)c1/C=N/NC(N)=S	-17.8%	-16.5%	-0.8%
COc1ccccc1-c1ncn(Cc2cccc(-c3ccccc3)c2)c1-c1ccco1	-2.6%	?	/
Cc1ccc(C)c(N2CCN(C(C(=O)NC3CCCC3)c3ccco3)CC2)c1 (stereo not given)	2.6%	2.4%	/
CCC(C)NC(=O)CO/N=C/c1ccccc1OC(F)F (stereo not given)	16.3%	17.3%	2.7%
CN(C)c1ccc(N=Nc2ccccc2Br)cc1	?	?	-4.2%
SMILES	GLP1R cytotox	GLP1R inv ag	GLP1R ag
Cc1ccc(Cl)cc1N1CCN(C(=O)c2cccn2-c2nnc(N3CCCCC3)s2)CC1	9.2%	15.4%	/
CC(=O)c1c(C)[nH]c(C(=O)NCCc2c[nH]c3ccccc23)c1C	-2.8%	0.2%	10.2%
Fc1ccccc1C1c2[nH]c3ccccc3c2CCN1Cc1ccoc1 (stereo not given)	3.8%	8.91µM*	8.8%
NC(=O)CN1C(=O)NC2(CCOc3ccccc32)C1=O (stereo not given)	15.5%	4.6%	8.8%
O=C(CCc1nnc(Cc2c[nH]c3ccccc23)o1)NCC1CC12CCCCC2 (stereo not given)	-1.7%	?	20.7%
COC(=O)c1ccccc1C(=O)N1CCCC(CCC(=O)NCc2ccc(F)c(F)c2)C1 (stereo not given)	-5.1%	5.0%	22.9%
CC1CC(C)CN(C(=O)CSc2nnc(N)s2)C1 (stereo not given)	-7.3%	7.9%	5.2%
Cc1ccc(NC2=Nc3ccccc3CS2)cc1	-9.8%	6.31µM*	-17.6%
COC(=O)c1sccc1S(=O)(=O)N(CC(=O)Nc1ccccc1F)c1ccccc1	-0.9%	-20.8%	/
COc1ccc(Cl)cc1NC(=O)CSC1=Nc2ccccc2C2=NC(CC(=O)NC3CCCCC3)C(=O)N12 (stereo not given)	-2.1%	11.4%	/
CCC1C(=NO)C(CC)C(c2ccccc2)NC1c1ccccc1 (stereo not given)	?	3.55µM*	-0.2%
O=C(CC(c1cccs1)S(=O)(=O)c1ccccc1)c1ccc(F)cc1 (stereo not given)	-5.5%	16.9%	-0.8%
CCCOc1ccc(CCc2n[nH]c(=S)n2-c2ccccc2)cc1	?	-16.4%	13.6%
